# Assay: binders from COS7 lysate, DM2A8 probe, primary screen, torsin A project, cell lysate, small-molecule microarray, fluorescence 635/667 (AID 1065)
# Details: higher = more signal, COS7 lysate expressing mutant human TOR1A
row,Compound,composite z-score
1,O=C(O)C1=CC[C@H]2C(=O)N(c3ccccc3)C(=O)[C@@H]12,-0.037
2,C=CC[C@H](OC(=O)Nc1ccc(SC)cc1)c1ccc(O)c(F)c1,0.274
3,COC(=O)C1(CC(C)C)C=C2C(=C(C)C(=O)C2C)CN1 (configuration not stated),0.126
4,[N-]=[N+]=NCc1ccccc1C[C@]1(C(=O)N2CCCCC2)COC(c2ccc(OCCCO)cc2)=N1,0.184
5,C=C[C@H](C)[C@@H](OC(=O)Nc1ccc(SC)cc1)c1ccc(OCCO)cc1,0.378
6,COC(=O)Cn1c(C(=O)N(C)C)cc2c1C[C@H]1CN(C(=O)c3ccccc3)[C@@](Cc3ccccc3)(C(=O)OC)[C@@H]21,-0.365
7,O=C1c2ccccc2[C@](Cc2ccccc2I)(C(=O)NCCN2CCOCC2)[C@H](c2ccc(CO)cc2)N1Cc1ccccc1C(F)(F)F,0.321
8,Cc1ccc(S[C@]2(C(=O)NCCN3CCOCC3)CC(=O)N(C(C)C)[C@@H]2c2ccc(CO)cc2I)cc1,-0.158
9,C=C(CCCC)C(=O)CC[C@H](OC(=O)c1ccccc1-c1ccccc1C(=O)O)c1cccc(OCCO)c1,0.375
10,[N-]=[N+]=Nc1ccccc1C[C@@]1(C(=O)NCc2ccccc2)N=C(c2ccc(OCCCO)cc2)O[C@@H]1c1ccccc1,0.405
11,C=CCNC(=O)[C@@H]1[C@H]2C(=O)O[C@H](c3ccccc3)[C@H](c3ccccc3)N2[C@H](c2ccc(OCCO)cc2)[C@@]12C(=O)Nc1ccc(C#CC3=CCCCC3)cc12,0.308
12,CC(C)C[C@@H]1NC(=O)[C@H]2C[C@@H](C(=O)O)[C@@H](c3cccc(OCCO)c3)N2C1=O,1.76

# Reference: PubChem BioAssay
